Data: PubChem BioAssay AID521 (Sanford-Burnham Center for Chemical Genomics, 2006)
Out of some 110,000 compounds screened, about 730 (0.66%) were called active. Many of the other results were omitted from the sample, so actives are more common in it than they were. Unmarked numbers belong to inactive results. Rule as the data show it: active = inhibition above about 50%; inconclusive = no clear call, values can overlap the other calls; inactive = below that.

These molecules were tested against Tyrosine-protein phosphatase non-receptor type 7 (Homo sapiens) (UniProt P35236) (assay: HePTP tyrosine phosphatase activity blockers – biochemical, absorbance, leukemia target, primary screen (AID 521;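 also: plate controls were vehicle for no effect and reference inhibitor for full effect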)). Details: recombinant HePTP phosphatase activity, OD absorbance; at 20 µM; stronger effect = higher value.
Tyrosine-protein phosphatase non-receptor type 7 (Homo sapiens), sequence (P35236 whole entry, looked up): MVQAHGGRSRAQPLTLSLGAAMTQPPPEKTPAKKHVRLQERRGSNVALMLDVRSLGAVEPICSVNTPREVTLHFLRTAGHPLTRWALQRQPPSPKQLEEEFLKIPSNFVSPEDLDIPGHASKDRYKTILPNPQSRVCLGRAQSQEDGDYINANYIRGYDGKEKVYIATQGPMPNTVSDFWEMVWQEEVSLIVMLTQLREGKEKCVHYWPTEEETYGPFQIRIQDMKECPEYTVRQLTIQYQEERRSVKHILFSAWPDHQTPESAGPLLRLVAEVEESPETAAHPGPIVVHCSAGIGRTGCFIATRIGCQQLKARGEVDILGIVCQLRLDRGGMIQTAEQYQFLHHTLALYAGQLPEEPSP
For `C=CCN1C(=O)/C(=C\c2cccn2-c2cccc([N+](=O)[O-])c2)C(=O)NC1=S`, the inhibition was 98.9% (active).
Molecule `COc1cccc(CN2CCN(C(=O)COc3ccccc3)CC2)c1OC` has an inhibition of 3.3%.
`CCOc1cc(C=C2C(=O)NC(=O)NC2=O)cc(Br)c1OCCOc1ccccc1C` gave an inhibition of 3.9%.
In the case of `C=CCSc1nc2ccccc2c(=O)n1-c1ccccc1OC`, the inhibition is reported as 11.5%.
`CCOP(=O)(OCC)C(=C(Cl)Cl)C(C(=O)OC)C(=O)OC` showed an inhibition of 11.5%.
